Source: PubChem BioAssay (NCATS)
Records with an inconclusive call do not appear. The source made the active and inactive calls. Calls come from the whole dose curve; as a rule, active = well fitted cell-killing curve with a large enough effect; inconclusive = small, poorly fitted or top-dose-only effect, or effect the other way; inactive = flat fitted curve, though single readings scatter.

What was measured:
Assay in all cases: Primary qHTS to identify gynecologic anti-cancer compounds using libraries of approved drugs and bioactive compounds (AID 1345084); note: nearly all actives have a fitted effect of over 55% in size
[1] = system: C33A; settings: Gynecologic cancer cell panel viability, ATPlite luminescence, 48 h; series mostly up to 57.5 µM
Procedure, shortened: (§1)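 In this quantitative HTS, cell killing is estimated from loss of ATP-dependent luciferase light. Cells see five compound concentrations over a 48 h exposure.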

[2] = system: CAOV3; settings: Gynecologic cancer cell panel viability, ATPlite luminescence, 48 h; series mostly up to 57.5 µM
Procedure, shortened: as §1

[3] = system: CASKI; settings: Gynecologic cancer cell panel viability, ATPlite luminescence, 48 h; series mostly up to 57.5 µM
Procedure, shortened: as §1

[4] = system: HeLa; settings: Gynecologic cancer cell panel viability, ATPlite luminescence, 48 h; series mostly up to 57.5 µM
Procedure, shortened: as §1

[5] = system: Hek293T; settings: Gynecologic cancer cell panel viability, ATPlite luminescence, 48 h, control line for the selectivity index; series mostly up to 57.5 µM
Procedure, shortened: as §1

[6] = system: JEG-3; settings: Gynecologic cancer cell panel viability, ATPlite luminescence, 48 h; series mostly up to 57.5 µM
Procedure, shortened: as §1

[7] = system: Es-2; settings: Gynecologic cancer cell panel viability, ATPlite luminescence, 48 h; series mostly up to 57.5 µM
Procedure, shortened: as §1

Measured: Potency
Potency is the fitted concentration of half-maximal effect.

O=C(O)C[C@@H](NC(=O)c1cc(-c2ccc(-c3ccncc3)cc2)cs1)c1ccccc1
not listed: [7]
inactive: all other assays above

CC(C)(O)C1CCC2(C)C3C(O)C4C(C13)C42CO (stereo not drawn)
inactive: all assays above

O=C(c1ccc(F)cc1)C1CCN(CCn2c(=O)nc3n(c2=O)CCCC3)CC1
not listed: [3]
inactive: all other assays above

Cc1nnc(C(C)C)n1C1CC2CCC(C1)N2CCC(NC(=O)C1CCC(F)(F)CC1)c1ccccc1 (stereo not drawn)
not listed: [5]
inactive: all other assays above

Nc1ccn([C@@H]2C(F)=C(CO)[C@@H](O)[C@H]2O)c(=O)n1
not listed: [5] | [7]
inactive: all other assays above

C=C1CC2(C(=O)O)CC1CCC2C1(C)CCCC2(C)C(=O)OC(O)C21 (stereo not drawn)
not listed: [3]
inactive: all other assays above

CCc1c(CC(N)=O)c2cc(OCCCP(=O)(O)O)ccc2n1Cc1ccccc1
inactive: all assays above

CC1(C)O[C@@]2(C)CC[C@@H]1C[C@@H]2OC1OC(CO)C(O)C(O)C1O (stereo partly drawn)
inactive: all assays above

COC1CC(=O)C23C(=O)NC(CC(C)C)C2C(C)C(C)=CC3/C=C(\C)CCC1O (stereo not drawn)
not listed: [5]
inactive: all other assays above

CC[C@H]1OC(=O)[C@H](C)[C@@H](OC2C[C@@](C)(OC)[C@@H](O)[C@H](C)O2)[C@H](C)[C@@H](OC2O[C@H](C)C[C@H](NC)[C@H]2O)[C@](C)(O)C[C@@H](C)CN(C)[C@H](C)[C@@H](O)[C@]1(C)O (stereo partly drawn)
inactive: all assays above

c1ccc(Nc2nc3c(s2)CCCc2[nH]ncc2-3)nc1
not listed: [4]
inactive: all other assays above

CC1CC(O)C2(C)C(C(=O)O)=CCCC2C1(C)CCc1ccoc1 (stereo not drawn)
inactive: all assays above

CC1CCC2C(C(=O)O)=CC3C(O)C(C)(C)CC123 (stereo not drawn)
inactive: all assays above

C=C1[C@@H]2[C@H]3OC(=O)C(=C)[C@@H]3CC[C@@](C)(O)[C@@H]2C[C@@H]1O[C@@H]1O[C@H](CO)[C@@H](O)[C@H](O)[C@H]1O
inactive: all assays above

N#CC1C(=O)Nc2scc(-c3ccc(-c4ccccc4O)cc3)c2C1=O (stereo not drawn)
inactive: all assays above

CC1=C2[C@@H]([C@H](C)CC[C@H]2/C=C(\C)C(=O)O)[C@H](O)C1
inactive: all assays above

Cc1ccc(C(=O)Nc2ccc(Oc3cc4cnn(C)c4cc3-c3cn[nH]c3)c(F)c2)c(=O)n1-c1ccc(F)cc1
active: [2] 8.91 µM
inactive: [1] | [7]

C[C@@H]1CCC2C(C)(C)[C@H](O)CC[C@]2(C)[C@@]12Cc1c(O)cc3c(c1O2)CN(CCO)C3=O (stereo partly drawn)
inactive: all assays above

CC(C)C(=O)c1cn(CC(=O)COc2ccc(Oc3ccccc3)cc2)c2ccc(C(=O)O)cc12
inactive: all assays above

CCCCNC(=O)[C@@H]1Cc2ccccc2N1C(=O)[C@@H](N)CC
not listed: [5]
inactive: all other assays above

CC(=O)N1c2ccccc2C2(O)CC3C(=O)NC(CC(C)C)C(=O)N3C12 (stereo not drawn)
not listed: [5]
inactive: all other assays above
